# Laboratory results as given in PubChem BioAssay.
# Values without a mark were called inactive.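 The calls were made as follows: active = viability at or below 10% of carrier control in both of two separate runs; inconclusive = viability at or below 10% in only one of the two runs; inactive = the rest.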
# Assay: SK-BR-3 cell growth inhibitors, pilot screen, 24 h, human (AID 572);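 also: compound exposure lasted between 18 and 24 h rather than exactly 24 h; 100% = carrier-treated control wells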
# Settings: SK-BR-3 viability, CellTiter-Glo luminescence, at 10 µM, hits give low values
row,SMILES,viability
1,CCOC(=O)c1cc(NC(=O)SCC(=O)O)c(C)nc1C,82%
2,Clc1c(CSc2nc3ccccc3o2)nc2sccn12,116%
3,O=C(CCn1[nH]c(=O)c2ccccc2c1=O)NCCO,78%
4,CC12CCC(C(=O)N3CCN(C(=O)C45CCC(C)(C(=O)O4)C5(C)C)CC3)(OC1=O)C2(C)C,109%
5,COc1cccc(C2C(C(=O)c3cccs3)=C(O)C(=O)N2CCCn2ccnc2)c1OC (stereo not given),130%
6,Cc1ccc(S(=O)(=O)N(CC(=O)N2CCC(C(N)=O)CC2)Cc2ccc(F)cc2)cc1,93%
7,COc1ccc(N2CCN(C(=O)CSc3ccccc3)CC2)cc1,113%
8,COc1ccccc1N1CCN(C(=O)C2CCN(S(=O)(=O)c3ccc(F)cc3)CC2)CC1,73%
9,COCCN1C=C(C(=O)OC)C(c2cc3c(cc2Br)OCO3)C(C(=O)OC)=C1,97%
10,CC1=C(C(N)=O)C(c2ccccn2)n2nc(SCc3ccccc3)nc2N1 (stereo not given),88%
11,O=C(/C=C/N1CCOCC1)c1ccc(-c2ccccc2)cc1,104%
12,CCOc1ccc(NS(=O)(=O)c2cc(Cl)ccc2OC)cc1,102%
13,COc1ccc(NC(=O)CC2CCCCC2)cc1OC,96%
14,Cc1oc(-c2cccc(Cl)c2)nc1CN1CCC(C(=O)N2CCN(c3ccccc3F)CC2)CC1,73%
15,O=C(Nc1ccc2c(c1)OCCO2)C1CCN(C(=O)c2ccc(F)cc2)CC1,90%
16,CCOC(=O)Nc1c(O)ccc2oc(C)c(-c3ccccc3)c12,102%
17,O=C(CCNS(=O)(=O)c1cccs1)Nc1ccccc1F,81%
18,CCOC(=O)N1CCN(C(=O)CN(C2CCCCC2)S(=O)(=O)c2ccc(F)cc2)CC1,113%
19,O=C(COc1ccc(F)cc1)Nc1ccc(-n2cnnn2)cc1,103%
20,O=C(Cn1c(=O)sc2ccccc21)NCCOc1ccccc1F,102%

row,SMILES,viability
1,O=C(c1ccco1)c1nnn(Cc2ccccc2)c1-c1ccccc1,107%
2,O=C(Nc1ncc(Cc2ccccc2)s1)C1CCCO1 (stereo not given),91.5%
3,CC1=C(C(=O)OC2CCCCCC2)C(c2ccc(C)o2)C2=C(CCCC2=O)N1 (stereo not given),124%
4,CC12CN3CCN(CC(C3)C1(O)CN1CCCCC1)C2 (stereo not given),119%
5,CCn1c(C(C#N)/C(=N\S(=O)(=O)c2cccs2)c2ccccc2)nc2ccccc21 (stereo not given),112%
6,CCOC(=O)N1CCN(C(=O)c2cnn(-c3ccccc3)c2NC(=O)c2ccccc2F)CC1,102%
7,O=C(CCC(=O)OCC(=O)c1ccccc1)NC1CCCCC1,68%
8,O=C(Nc1nc2c(s1)CCCC2)C1COc2ccccc2O1 (stereo not given),103%
9,CCN(CC)S(=O)(=O)c1ccc2c(c1)nc(SCn1nnc3ccccc3c1=O)n2CC,74%
10,Cc1ccc(N2C(=O)c3oc4ccccc4c(=O)c3C2c2cccc(O)c2)nc1 (stereo not given),102%
11,COc1cc(C(=O)NCCc2ccc3c(c2)OCCO3)ccc1OCC(=O)N1CCOCC1,100%
12,O=C(CN1CCN(Cc2ccccc2)CC1)NCC1COc2ccccc2O1 (stereo not given),108%
13,Cc1nonc1NC(=O)c1ccccc1Br,101%
14,Cc1cc(NC(=O)CSc2nc3c(c(-c4cccnc4)c2C#N)CCC3)no1,65%
15,Cc1onc(-c2ccccc2)c1C(=O)NCc1cccnc1,102%
16,OC(CNCCc1ccccc1)c1ccccc1 (stereo not given),101%
17,Cc1ccc(C)n1-c1ccc(N2CCOCC2)cc1,104%
18,C#CCOC(=O)C1C2C=CC(C2)C1C(=O)O (stereo not given),86%
19,Cc1ccc(C(=O)Nc2c(C(=O)N3CCOCC3)cnn2-c2ccccc2)cc1,103%
20,Clc1cccc(-c2nnc(-c3ccccc3)o2)c1,57%
